The panel holds about 83,000 compounds, 20% with a hit somewhere; the sample as a whole holds those more often.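 Percent growth is the endpoint: 0 to 100 indicates growth inhibition (40 means 60% inhibition), 0 means no net growth, and negative values indicate cell death.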 Values without a mark were called inactive. The source made the active and inactive calls. The calls were made as follows: active = growth percent below 10; inactive = the rest.

Some test systems named below: NCI-H23 lung; NCI-H226 lung; NCI-H322M lung; HOP-62 NSCLC; NCI-H460 lung; HOP-92 NSCLC; NCI-H522 lung; A549/ATCC NSCLC; 786-0 renal; COLO 205 colon.
Common to all, as to test: NCI-60 one-dose screen, 48 h (100 = growth as untreated, 0 = no growth, -100 = all killed)
Common to all, as to conditions: 10 µM unless noted

`O=C1CC2(O)CSc3nc(=O)cc(n32)N1` (stereo not given): the growth with NCI-H23 lung was 107%; in the test with NCI-H226 lung, 98.6%; in the test with NCI-H322M lung it was 93.2%; in the test on HOP-62 NSCLC, 112%; with NCI-H460 lung, 104%; in the test on HOP-92 NSCLC it was 105%. For the same molecule, the growth in the test with NCI-H522 lung is 102%; in the test with A549/ATCC NSCLC, 96.5%; with 786-0 renal it was 99.6%; in the test on COLO 205 colon it was 103%.
Turning to `C#CC[C@@H]1C[C@]2(C)[C@H]3CC=C4[C@H]5CC(C)(C)CC[C@]5(C(=O)NCCCCN)CC[C@@]4(C)[C@]3(C)CC[C@H]2C(C)(C)[C@H]1OC(C)=O`, the growth in the test with NCI-H23 lung is 78.9%; in the test on NCI-H226 lung it was 90.3%; with NCI-H322M lung it was 36%; in the test with HOP-62 NSCLC, 92.2%; with NCI-H460 lung, -27.6% (active); in the test on HOP-92 NSCLC, 2.98% (active). Also, the growth with NCI-H522 lung was 70.1%; in the test on A549/ATCC NSCLC, 27.8%; in the test on 786-0 renal it was 6.69% (active); in the test on COLO 205 colon it was -49.7% (active).
On to `N#Cc1c(N)c(C(=O)c2ccc3c(c2)OCCO3)n2c1CCCC2`, for which the growth was 42.7% in the test with NCI-H23 lung; 81.7% in the test on NCI-H226 lung; 25.3% in the test with NCI-H322M lung; 35.4% in the test on HOP-62 NSCLC; 15.9% in the test with NCI-H460 lung; 64.4% with HOP-92 NSCLC. Besides, the growth in the test with NCI-H522 lung was -33.3% (active); in the test on A549/ATCC NSCLC, 34.5%; in the test on 786-0 renal, 53%; in the test on COLO 205 colon, 14.9%.
In the case of `O=C(Nc1ccccc1)C(CCCCN1C(=O)c2ccccc2C1=O)N1C(=O)c2ccccc2C1=O` (stereo not given), the growth was 107% in the test with NCI-H23 lung; 95.3% with NCI-H226 lung; 98% with NCI-H322M lung; 109% with HOP-62 NSCLC; 109% with NCI-H460 lung; 76.8% in the test on HOP-92 NSCLC. Further, the growth in the test with NCI-H522 lung is 94.6%; in the test with A549/ATCC NSCLC, 97.8%; with 786-0 renal, 99.6%; in the test on COLO 205 colon, 118%.
Take `CCCCCCCCCC1=NC(C)(C)CN1C(C)(C)CO`: the growth with NCI-H23 lung was 89.1%; with NCI-H226 lung, 105%; in the test with NCI-H322M lung, 89.4%; in the test on HOP-62 NSCLC, 100%; in the test with NCI-H460 lung, 105%; in the test on HOP-92 NSCLC, 91%. For the same molecule, the growth with NCI-H522 lung is 80.9%; with A549/ATCC NSCLC, 99.6%; in the test on 786-0 renal, 100%; in the test with COLO 205 colon it was 184%.
In the case of `O=[N+]([O-])c1cccc([I+]c2ccccc2)c1`, the growth in the test with NCI-H23 lung is 49.8%; with NCI-H226 lung, 59%; in the test on NCI-H322M lung, 76.6%; in the test on HOP-62 NSCLC it was -26.8% (active); with NCI-H460 lung, 18.2%; in the test on HOP-92 NSCLC, 93.6%. Also, the growth in the test on NCI-H522 lung is 50.3%; with A549/ATCC NSCLC it was 47.7%; in the test on 786-0 renal it was 70.8%; in the test on COLO 205 colon, 40.1%.
For `CCOc1cccc(/C=N/NC(=O)c2ccc(Nc3ccnc(C(F)(F)F)c3)cc2)c1O`, the growth with NCI-H23 lung was 28.2%; in the test with NCI-H226 lung it was -16.7% (active); with NCI-H322M lung it was 22.3%; in the test on HOP-62 NSCLC it was -9.17% (active); in the test on NCI-H460 lung, -3.48% (active); with HOP-92 NSCLC, 18.2%. Moreover, the growth in the test with NCI-H522 lung was 2.45% (active); in the test with A549/ATCC NSCLC, 17.8%; in the test on 786-0 renal it was 3.12% (active); in the test on COLO 205 colon it was -9.24% (active).
As for `Cc1ccc2oc(=O)cc(-c3nc4ccc([N+](=O)[O-])cc4[nH]3)c2c1`, the growth is 43.9% with NCI-H23 lung; 66.6% with NCI-H226 lung; 80.5% in the test with NCI-H322M lung; 72% in the test on HOP-62 NSCLC; 47.1% in the test with NCI-H460 lung; 52.7% in the test with HOP-92 NSCLC. For the same molecule, the growth in the test on NCI-H522 lung is 36%; in the test on A549/ATCC NSCLC, 35.2%; in the test with 786-0 renal, 40.6%; in the test with COLO 205 colon it was 67.8%.
Consider `Nc1nc(N)c2c(n1)NC(c1sc(Cl)nc1Cl)CC(c1ccccc1)=N2` (stereo not given), for which the growth in the test with NCI-H23 lung was 76.4%; in the test with NCI-H226 lung, 73.6%; in the test with NCI-H322M lung it was 101%; with HOP-62 NSCLC it was 41.9%; in the test with NCI-H460 lung, 26.8%; in the test on HOP-92 NSCLC, 48.7%. The growth in the test with NCI-H522 lung is 9.11% (active); with A549/ATCC NSCLC it was 43.1%; in the test on 786-0 renal, 62%; in the test with COLO 205 colon, 46.7%.
In the case of `c1ccc(C(CC2=NCCCN2)c2ccccc2)cc1`, the growth in the test with NCI-H23 lung is 99.6%; in the test with NCI-H226 lung, 98%; in the test on NCI-H322M lung it was 99.7%; in the test on HOP-62 NSCLC, 94.1%; in the test with NCI-H460 lung, 102%; in the test with HOP-92 NSCLC it was 82.6%. Moreover, the growth in the test with NCI-H522 lung was 90.9%; with A549/ATCC NSCLC, 91.7%; in the test on 786-0 renal, 107%; in the test on COLO 205 colon, 102%.
With `Fc1[nH]nc2ccc([C@@H]3Nc4ccc5[nH]ncc5c4[C@H]4C5CCC(C5)[C@@H]34)cc12` (stereo not given in full), the growth in the test on NCI-H23 lung is 45.2%; in the test with NCI-H226 lung, 47.5%; with NCI-H322M lung, 47.7%; in the test with HOP-62 NSCLC, 37.6%; in the test with NCI-H460 lung, 11.5%; in the test with HOP-92 NSCLC, 67.3%. Besides, the growth was 10.3% in the test with NCI-H522 lung, 28% in the test on A549/ATCC NSCLC, 51.9% in the test on 786-0 renal and 9.22% (active) with COLO 205 colon.
Regarding `CC(=O)OC1Oc2cc(C)c(C)cc2-c2oc(=O)c(-c3ccc(F)cc3)cc21` (stereo not given), the growth in the test on NCI-H23 lung was 65.2%; in the test with NCI-H226 lung, 102%; in the test with NCI-H322M lung, 113%; in the test with HOP-62 NSCLC, 77.8%; in the test on NCI-H460 lung, 38%; with HOP-92 NSCLC, 80%. Also, the growth was 14.7% in the test on NCI-H522 lung, 52.5% in the test on A549/ATCC NSCLC, 56.3% with 786-0 renal and 79.2% in the test on COLO 205 colon.
`C#CCNC(=S)N/N=C(\C)c1ccccn1`: the growth was 20.1% with NCI-H23 lung; 5% (active) with NCI-H226 lung; -4.06% (active) with NCI-H322M lung; 26.5% with HOP-62 NSCLC; 4% (active) with NCI-H460 lung; 52.4% with HOP-92 NSCLC. For the same molecule, the growth was 43.9% with NCI-H522 lung, 23.9% with A549/ATCC NSCLC, 4.03% (active) in the test with 786-0 renal and 19.6% with COLO 205 colon.
For `CCOP(=O)(O)OP(=O)(O)OCC`, the growth was 104% in the test on NCI-H23 lung; 103% in the test with NCI-H226 lung; 98.1% with NCI-H322M lung; 103% in the test with HOP-62 NSCLC; 103% in the test on NCI-H460 lung; 98.6% in the test with HOP-92 NSCLC. The growth is 82.5% in the test on NCI-H522 lung, 106% in the test with A549/ATCC NSCLC, 99.4% with 786-0 renal and 103% in the test on COLO 205 colon.

The values above are taken from PubChem BioAssay (NCI).
